The whole screen tested about 5,500 compounds, of which about 2,000 (36%) were called active. Inconclusive results (about 18%) are left out. No stated cut-off is given here; in the data, active means normalized growth mostly below about 0.91 (no sharp cut-off); inconclusive means no clear call, values can overlap the other calls; inactive means mostly above about 0.92. The list shows a part of the results.
Test: chemical genetic growth profiling, strain panel (AID 1159580);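 further: tested at 20 µM; growth read once vehicle control cultures reached saturation at 30 °C; 1 = growth at the plate median or of vehicle wells; lower values mean less growth of the strain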
Settings: growth OD

Measured: normalized growth

CCCCN(CC)c1c([N+](=O)[O-])cc(C(F)(F)F)cc1[N+](=O)[O-]
inactive: S. cerevisiae deletion strains, locus YJR075W, strain HOC1, active compounds read low 1 | S. cerevisiae deletion strains, locus YKL009W, strain mrt4, active compounds read low 1.04 | S. cerevisiae deletion strains, locus YKL068W, active compounds read low 1.01 | S. cerevisiae deletion strains, locus YKL085W, strain MDH1 (second series), active compounds read low 1.01 | S. cerevisiae deletion strains, locus YKL085W, strain MDH1, active compounds read low 1.01 | S. cerevisiae deletion strains, locus YKL160W, strain elf1, active compounds read low 1.02 | S. cerevisiae deletion strains, locus YKL190W, strain CNB1, active compounds read low 1.02 | S. cerevisiae deletion strains, locus YKR001C, strain vps1, active compounds read low 1.04 | S. cerevisiae deletion strains, locus YKR026C, strain gcn3, active compounds read low 1.02 | S. cerevisiae deletion strains, locus YKR091W, strain srl3, active compounds read low 1.01 | S. cerevisiae deletion strains, locus YLL001W, strain dnm1, active compounds read low 1.01 | S. cerevisiae deletion strains, locus YLL026W, active compounds read low 1 | S. cerevisiae deletion strains, locus YLL041C, strain sdh2, active compounds read low 1.01 | S. cerevisiae deletion strains, locus YLR027C, strain aat2, active compounds read low 0.996 | S. cerevisiae deletion strains, locus YLR039C, strain RIC1, active compounds read low 1.02 | S. cerevisiae deletion strains, locus YLR058C, strain SHM2, active compounds read low 1.01 | S. cerevisiae deletion strains, locus YLR102C, strain apc9, active compounds read low 1.01 | S. cerevisiae deletion strains, locus YLR113W, strain HOG1, active compounds read low 0.973 | S. cerevisiae deletion strains, locus YLR221C, strain rsa3, active compounds read low 1 | S. cerevisiae deletion strains, locus YLR258W, strain gsy2, active compounds read low 1.01 | S. cerevisiae deletion strains, locus YLR262C, strain YPT6 (second series), active compounds read low 0.995 | S. cerevisiae deletion strains, locus YLR262C, strain YPT6, active compounds read low 1.02 | S. cerevisiae deletion strains, locus YLR268W, strain sec22, active compounds read low 1.02 | S. cerevisiae deletion strains, locus YLR320W, strain mms22, active compounds read low 1.02 | S. cerevisiae deletion strains, locus YLR330W, strain CHS5, active compounds read low 1.01 | S. cerevisiae deletion strains, locus YLR342W, strain FKS1 (second series), active compounds read low 1.08 | S. cerevisiae deletion strains, locus YLR342W, strain FKS1, active compounds read low 1 | S. cerevisiae deletion strains, locus YLR357W, strain rsc2, active compounds read low 1.03 | S. cerevisiae deletion strains, locus YLR370C, strain arc18, active compounds read low 1.01 | S. cerevisiae deletion strains, locus YLR371W, strain rom2, active compounds read low 1.01 | S. cerevisiae deletion strains, locus YLR384C, strain iki3, active compounds read low 1 | S. cerevisiae deletion strains, locus YLR418C, strain cdc73, active compounds read low 1 | S. cerevisiae deletion strains, locus YML016C, strain PPZ1, active compounds read low 1.01 | S. cerevisiae deletion strains, locus YML032C, strain rad52, active compounds read low 1.02 | S. cerevisiae deletion strains, locus YML120C, strain ndi1, active compounds read low 1.03 | S. cerevisiae deletion strains, locus YML124C, strain tub3, active compounds read low 1.01 | S. cerevisiae deletion strains, locus YMR058W, strain fet3, active compounds read low 1.02 | S. cerevisiae deletion strains, locus YMR078C, strain ctf18, active compounds read low 1.01 | S. cerevisiae deletion strains, locus YMR125W, strain sto1, active compounds read low 1.01 | S. cerevisiae deletion strains, locus YMR129W, active compounds read low 1.02 | S. cerevisiae deletion strains, locus YMR205C, strain PFK2, active compounds read low 1 | S. cerevisiae deletion strains, locus YMR223W, strain ubp8, active compounds read low 1.02 | S. cerevisiae deletion strains, locus YMR231W, strain pep5, active compounds read low 0.997 | S. cerevisiae deletion strains, locus YMR263W, strain SAP30, active compounds read low 1.02 | S. cerevisiae deletion strains, locus YMR307W, strain GAS1, active compounds read low 0.998 | S. cerevisiae deletion strains, locus YNL067W, strain RPL9B, active compounds read low 1.01 | S. cerevisiae deletion strains, locus YNL071W, strain lat1, active compounds read low 1.02 | S. cerevisiae deletion strains, locus YNL128W, strain TEP1, active compounds read low 1.02 | S. cerevisiae deletion strains, locus YNL153C, strain GIM3, active compounds read low 1.01 | S. cerevisiae deletion strains, locus YNL183C, strain NPR1, active compounds read low 0.999 | S. cerevisiae deletion strains, locus YNL209W, strain ssb2, active compounds read low 1.01 | S. cerevisiae deletion strains, locus YNL233W, strain BNI4, active compounds read low 1.01 | S. cerevisiae deletion strains, locus YNL248C, strain rpa49, active compounds read low 1.02 | S. cerevisiae deletion strains, locus YNL250W, strain rad50, active compounds read low 1 | S. cerevisiae deletion strains, locus YNL271C, strain bni1, active compounds read low 1.01 | S. cerevisiae deletion strains, locus YNL298W, strain CLA4, active compounds read low 1.01 | S. cerevisiae deletion strains, locus YNL307C, strain MCK1, active compounds read low 1.02 | S. cerevisiae deletion strains, locus YNL322C, strain KRE1 (second series), active compounds read low 1.01 | S. cerevisiae deletion strains, locus YNL322C, strain KRE1, active compounds read low 1.01 | S. cerevisiae deletion strains, locus YNR049C, strain mso1, active compounds read low 1.01 | S. cerevisiae deletion strains, locus YNR052C, strain pop2, active compounds read low 1.02 | S. cerevisiae deletion strains, locus YOL006C, strain TOP1, active compounds read low 1.01 | S. cerevisiae deletion strains, locus YOL012C, strain htz1 0.93 | S. cerevisiae deletion strains, locus YOL147C, strain pex11, active compounds read low 1.01 | S. cerevisiae deletion strains, locus YOR001W, strain rrp6, active compounds read low 1.03 | S. cerevisiae deletion strains, locus YOR061W, strain CKA2, active compounds read low 1.01 | S. cerevisiae deletion strains, locus YOR069W, strain VPS5, active compounds read low 1.01 | S. cerevisiae deletion strains, locus YOR070C, strain gyp1, active compounds read low 1.02 | S. cerevisiae deletion strains, locus YOR080W, strain dia2, active compounds read low 1 | S. cerevisiae deletion strains, locus YOR083W, strain WHI5, active compounds read low 1.02 | S. cerevisiae deletion strains, locus YOR106W, strain vam3, active compounds read low 0.994 | S. cerevisiae deletion strains, locus YOR136W, strain idh2, active compounds read low 1.01 | S. cerevisiae deletion strains, locus YOR144C, strain elg1, active compounds read low 1.01 | S. cerevisiae deletion strains, locus YOR184W, strain ser1, active compounds read low 1.03 | S. cerevisiae deletion strains, locus YOR231W, strain MKK1, active compounds read low 1.06 | S. cerevisiae deletion strains, locus YOR265W, strain rbl2, active compounds read low 1.03 | S. cerevisiae deletion strains, locus YOR270C, strain vph1, active compounds read low 1.06 | S. cerevisiae deletion strains, locus YOR290C, strain snf2, active compounds read low 1.04 | S. cerevisiae deletion strains, locus YOR316C, strain cot1, active compounds read low 1.01 | S. cerevisiae deletion strains, locus YPL051W, strain arl3, active compounds read low 1 | S. cerevisiae deletion strains, locus YPL055C, strain LGE1, active compounds read low 1.01 | S. cerevisiae deletion strains, locus YPL078C, strain atp4, active compounds read low 1.02 | S. cerevisiae deletion strains, locus YPL106C, strain sse1, active compounds read low 1.03 | S. cerevisiae deletion strains, locus YPL240C, strain hsp82, active compounds read low 1.01 | S. cerevisiae deletion strains, locus YPL241C, strain CIN2, active compounds read low 1.01 | S. cerevisiae deletion strains, locus YPL256C, strain CLN2, active compounds read low 1.05 | S. cerevisiae deletion strains, locus YPR119W, strain clb2, active compounds read low 1.01 | S. cerevisiae deletion strains, locus YPR141C, strain kar3, active compounds read low 1.01 | S. cerevisiae deletion strains, locus YPR163C, strain tif3, active compounds read low 1.01 | S. cerevisiae deletion strains, locus YPR167C, strain met16, active compounds read low 1.02 | S. cerevisiae deletion strains, strain wtn01, active compounds read low 1.01 | S. cerevisiae strains, strain wild type, active compounds read low 1.01
